Laboratory results from PubChem BioAssay AID1159580 (chemical genetic matrix, 2015).
Several values for one entry are separate records, joined by “and”; a condition that tells them apart may be missing. Equal entries are not always repeated. Hit rate of the full screen: of about 5,500 compounds, about 2,000 (36%) were called active. Inconclusive results (about 18%) are left out. No stated cut-off is given here; in the data, active means normalized growth mostly below about 0.91 (no sharp cut-off); inconclusive means no clear call, values can overlap the other calls; inactive means mostly above about 0.92. Some of the results follow.

Assay: chemical genetic growth profiling, strain panel (AID 1159580);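 further: tested at 20 µM; growth read once vehicle control cultures reached saturation at 30 °C; 1 = growth at the plate median or of vehicle wells; lower values mean less growth of the strain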
Settings: S. cerevisiae deletion strains, growth OD

Measured: normalized growth

NC(=O)c1cc([N+](=O)[O-])cc([N+](=O)[O-])c1
inactive: locus YAL021C, strain ccr4, active compounds read low 1.03 | locus YAL026C, strain drs2, active compounds read low 0.962 | locus YAL030W, strain snc1, active compounds read low 1.01 | locus YBL061C, strain skt5, active compounds read low 1.02 | locus YBR009C, strain hhf1, active compounds read low 0.972 | locus YBR021W, strain FUR4, active compounds read low 0.99 | locus YBR023C, strain chs3, active compounds read low 1.02 | locus YBR171W, strain sec66, active compounds read low 1.04 | locus YBR229C, strain ROT2, active compounds read low 1.02 | locus YBR231C, strain swc5, active compounds read low 0.991 | locus YBR279W, strain paf1, active compounds read low 1.03 | locus YCL011C, strain gbp2, active compounds read low 1.02 | locus YCL016C, strain dcc1, active compounds read low 1.05 | locus YCL029C, strain bik1, active compounds read low 0.983 | locus YCL061C, strain MRC1, active compounds read low 1.01 | locus YCL069W, strain vba3, active compounds read low 1.02 | locus YCR088W, strain abp1, active compounds read low 1.02 | locus YDL005C, strain med2, active compounds read low 1.03 | locus YDL035C, strain GPR1, active compounds read low 0.992 | locus YDL040C, strain nat1, active compounds read low 1.01 | locus YDL074C, strain BRE1, active compounds read low 0.986 | locus YDL101C, strain DUN1, active compounds read low 0.989 | locus YDL134C, strain PPH21, active compounds read low 1.01 | locus YDL185W, strain tfp1, active compounds read low 0.974 | locus YDL192W, strain arf1, active compounds read low 0.986 | locus YDR001C, strain nth1, active compounds read low 1.01 | locus YDR069C, strain doa4, active compounds read low 0.979 | locus YDR101C, strain arx1, active compounds read low 0.982 | locus YDR159W, strain sac3, active compounds read low 1.04 | locus YDR162C, strain NBP2, active compounds read low 0.992 | locus YDR297W, strain sur2, active compounds read low 1 | locus YDR318W, strain mcm21, active compounds read low 0.974 | locus YDR334W, strain swr1, active compounds read low 1.03 | locus YDR335W, strain msn5, active compounds read low 1.02 | locus YDR388W, active compounds read low 0.996 | locus YDR502C, strain sam2, active compounds read low 0.983 | locus YEL003W, strain gim4, active compounds read low 0.961 | locus YEL037C, strain rad23, active compounds read low 1.01 | locus YEL061C, strain CIN8 (second series), active compounds read low 1.02 | locus YEL061C, strain CIN8, active compounds read low 1.01 | locus YER015W, strain faa2, active compounds read low 1.02 | locus YER016W, strain bim1, active compounds read low 0.999 | locus YER110C, active compounds read low 0.979 | locus YER111C, strain swi4, active compounds read low 1.04 | locus YER155C, strain BEM2, active compounds read low 1.01 | locus YER167W, strain BCK2, active compounds read low 1.02 | locus YFR010W, strain ubp6, active compounds read low 0.995 | locus YGL078C, strain dbp3, active compounds read low 0.995 | locus YGL086W, strain mad1, active compounds read low 0.968 | locus YGL167C, strain pmr1, active compounds read low 1.02 | locus YGL173C, strain kem1, active compounds read low 1.01 | locus YGL227W, strain vid30, active compounds read low 1.02 | locus YGL240W, strain doc1, active compounds read low 0.969 | locus YGL248W, strain PDE1, active compounds read low 1.02 | locus YGL253W, strain hxk2, active compounds read low 0.994 | locus YGR078C, strain PAC10, active compounds read low 1 | locus YGR135W, strain pre9, active compounds read low 0.978 | locus YGR252W, strain gcn5, active compounds read low 0.906 | locus YHR013C, strain ard1, active compounds read low 1.09 | locus YHR027C, strain rpn1, active compounds read low 0.997 | locus YHR030C, strain SLT2, active compounds read low 1.02 and 0.959 | locus YHR079C, strain IRE1 (second series), active compounds read low 0.996 | locus YHR079C, strain IRE1, active compounds read low 0.955 | locus YHR094C, strain hxt1, active compounds read low 0.954 | locus YHR129C, strain ARP1, active compounds read low 1.02 | locus YHR142W, strain chs7, active compounds read low 1.01 | locus YHR200W, strain rpn10, active compounds read low 0.997 | locus YIL066C, strain RNR3, active compounds read low 1.01 | locus YIL073C, strain SPO22, active compounds read low 0.993 | locus YIL125W, strain kgd1, active compounds read low 1 | locus YIR030C, strain dcg1, active compounds read low 1 | locus YJL092W, strain hpr5, active compounds read low 1.02 | locus YJL095W, strain BCK1 (second series), active compounds read low 1.01 | locus YJL095W, strain BCK1, active compounds read low 0.994 and 0.966 | locus YJL115W, strain asf1, active compounds read low 1.02 | locus YJL129C, strain trk1, active compounds read low 1.1 | locus YJL134W, strain LCB3, active compounds read low 1.01 | locus YJL154C, strain vps35, active compounds read low 1.03 | locus YJL164C, strain tpk1, active compounds read low 0.977 | locus YJL166W, strain qcr8, active compounds read low 1 | locus YJL168C, strain set2, active compounds read low 0.997 | locus YJL187C, strain SWE1 (second series), active compounds read low 1.01 | locus YJL187C, strain SWE1, active compounds read low 1.03 | locus YJR043C, strain POL32, active compounds read low 0.967 | locus YJR066W, strain TOR1, active compounds read low 0.918
active: locus YDR137W, strain rgp1, active compounds read low 1.25 [resistant] | locus YDR195W, strain ref2 0.78 | locus YDR392W, strain spt3, active compounds read low 0.633 | locus YER155C, strain BEM2 (second series), active compounds read low 0.788
